# In ChEMBL document CHEMBL3433997, “St. Jude Leishmania screening dataset” (2016):
# Target: Glucose transporter (Leishmania mexicana) (UniProt O61059)
# Assay: ST_JUDE_LEISH: Cytotoxicity at 2uM final concentration against transgenic Leishmania Mexicana promastigotes LmGT2 that are glucose transport deficient and complemented with the L. Mexicana glucose transporter 2. Activity is measured by DNA content using SYBR green in vitro
# Type: functional
row,SMILES,inhibition [%]
1,CCn1ccc2c(N3CCCC3=O)cc(C(=O)N[C@@H](Cc3ccccc3)[C@H](O)CNC3CCCCC3)cc21,0.18
2,Cc1nc2ccc(NC(=O)Nc3ccnc4ccc(C(F)(F)F)cc34)cc2o1,5.33
3,Clc1ccc(OCc2ccccc2)c(-c2nc(-c3nc4ccc(Cl)cc4[nH]3)cs2)c1,3.09
4,COc1ccc2nccc([C@H](O)CN3CCC(NCc4cc(C)c5c(c4)OCCO5)CC3)c2n1,-2.32
5,CC(=O)Nc1nc(C(=O)Nc2ccc(-c3ccc(-c4nc5ccccc5[nH]4)cc3)cc2)cs1,3.01
6,N#C/N=C(\NCCCCCCCCN/C(=N\C#N)NCCSCc1csc(N=C(N)N)n1)NCCCSc1csc(N=C(N)N)n1,0.43
7,Cc1cccc(CN2CCCC3(CCN(Cc4ccccc4O)C3)C2)c1 (stereo not given),-0.38
8,CNc1ccc(CNCc2cccc(-c3ccc(-c4nc5cccc(C)c5[nH]4)cc3)c2)cc1,0.87
9,c1ccc(Oc2ccc(Nc3ccnc4cc(-c5ccc(CN6CCCCC6)o5)ccc34)cc2)nc1,0.73
10,CNCc1ccc(-c2cccc(CNCc3ccc(-c4ccccc4)cc3)c2)c(C(=O)OC)c1,2.91
11,COc1cc(OC)cc(-c2nn(-c3ccc([N+](=O)[O-])cc3C#N)c(=S)n2Cc2ccco2)c1,4.15
12,O=C(Nc1ccc(CN2CCN(S(=O)(=O)c3ccc(Cl)s3)CC2)cc1)c1cccs1,5.63
13,CC(Cc1ccc(OCCCCOc2ccccc2)cc1)NCCc1ccc(Oc2ccccc2)cc1 (stereo not given),78.2
14,O=C(Nc1ccc(-c2cccc(-c3nc4cc(C(F)(F)F)ccc4[nH]3)c2)cc1)c1csnn1,14.2
15,O=c1cc(NCCCNCc2cn(S(=O)(=O)c3ccccc3)c3ccccc23)[nH]c2ccccc12,-0.88
16,CN(C)Cc1cccc(-c2cnc(N)c(-c3nc4cc(S(C)(=O)=O)ccc4[nH]3)c2)c1,3.97
17,O=C(Nc1cccc(-c2cccc(-c3nc4cc(F)ccc4[nH]3)c2)c1)c1ccoc1,4.95
18,Cn1nccc1C(=O)NCCNCc1cccc(-c2ccc(-c3nc4ccccc4[nH]3)s2)c1,-1.72
19,O=C(Nc1cccc(-c2cccc(-c3nc4cc(F)ccc4[nH]3)c2)c1)c1c[nH]cn1,-1.75
20,c1ccn2c(Sc3ncnc4sccc34)ncc2c1,-1.33

row,SMILES,inhibition [%]
1,COc1ccc2nccc([C@@H](O)CN3CCC(NCc4ccc5scnc5c4)CC3)c2c1,3.04
2,CN1N=C2c3ccccc3CCC2C1c1ccc(C#N)cc1 (stereo not given),7.86
3,Cc1ccc(O)cc1Nc1ccnc2ccc(-c3csc(CNCCN4CCOCC4)n3)cc12,1.59
4,CN(C)Cc1ccc(-c2cc3ncnc(Nc4ccc(OCc5cccc(F)c5)c(Cl)c4)c3s2)[nH]1,1.76
5,O=[N+]([O-])c1cccc(C(Nc2ccccn2)c2ccc3cccnc3c2O)c1 (stereo not given),4.17
6,CC(C)COc1ccc(Cl)cc1Cc1ccc(-c2nc3cc(F)c(F)cc3[nH]2)o1,1.02
7,CCCCCCn1ccc2c3c(N)nc(N)nc3ccc21,102
8,Cc1c(F)cc(C(=O)NC2CC2)cc1-c1ccc2c(cnn2S(=O)(=O)c2ccc(Cl)s2)c1,0.9
9,O=C(NC1CCN(Cc2ccc3c(c2)OCCO3)CC1)c1ccc(-c2cccc(Cl)c2)s1,6.98
10,COc1ccccc1CNC(=O)CCn1c(=O)[nH]c2ccsc2c1=O,1.36
11,CCCCCN1CCCC(NS(=O)(=O)c2ccc(C(=O)Nc3ccc(C(F)(F)F)cc3)cc2)C1 (stereo not given),1.89
12,Cc1cccc(-c2c(C)nc(N)nc2N)c1,1.08
13,CC1Cc2ccccc2N1CC(=O)Nc1cc(C(F)(F)F)ccc1-n1cncn1 (stereo not given),-1.95
14,Cc1nc2nc(N)nc(N)c2c(C)c1Cc1cccs1,2.44
15,O=C(NCCCCN1CCC(c2ccc3c(c2OCCO)CCCC3)CC1)c1sc(-c2ccc(C(F)(F)F)cc2)nc1CO,3.21
16,CCN(CC)CCN(Cc1ccc(-c2ccc(C(F)(F)F)cc2)cc1)C(=O)Cn1c(CCc2c(F)cc(F)cc2F)nc(=O)c2ccccc21,0.56
17,O=C(O)c1ccc(OCOCOc2ccc(C(=O)O)c(O)c2)cc1O,3.43
18,CCNc1cc(C(=O)N[C@@H](Cc2ccccc2)[C@H](O)CN[C@@H]2CCc3ccccc32)cc(N2CCCC2=O)c1,2.15
19,CCOC(=O)C1CCN(CCCNC(=O)/C(=C/C=C/c2cc3cc(Cl)c(Cl)cc3[nH]2)OC)CC1,0.42
20,CCc1ccc(CN(CCCOc2cccc(CC(=O)NCc3c[nH]cn3)c2)Cc2ccc(-n3ccnc3)cc2)cc1,3.08
